Assay results reported in PubChem BioAssay (NCI).
The panel holds about 83,000 compounds, 20% with a hit somewhere; the sample as a whole holds those more often.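 Treatment: one concentration, 48 hours, 96-well format. Scoring: percent growth, with anything below 10 considered active.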 Unmarked numbers belong to inactive results. Activity calls are given as the source filed them.

Tests used:
Test in all cases: NCI-60 one-dose screen, 48 h (100 = growth as untreated, 0 = no growth, -100 = all killed)
Conditions in all cases: 10 µM unless noted
[1] = system: HCT-15 colon
[2] = system: HT29 colon
[3] = system: SNB-75 CNS
[4] = system: SNB-19 CNS
[5] = system: U251 CNS
[6] = system: PC-3 prostate
[7] = system: SK-MEL-5 melanoma
[8] = system: UACC-62 melanoma
[9] = system: LOX IMVI melanoma
[10] = system: SK-MEL-28 melanoma

| Structure (SMILES) | growth [1] | growth [2] | growth [3] | growth [4] | growth [5] | growth [6] | growth [7] | growth [8] | growth [9] | growth [10] |
| --- | --- | --- | --- | --- | --- | --- | --- | --- | --- | --- |
| COc1ccc(/C=C/c2cc(OC)c(OC)c(OC)c2)cc1NC(=O)/C=C/c1ccc(F)cc1 | 25.2% | 9.9% (active) | 3.26% (active) | 33.5% | 36.8% | 28.7% | 7.06% (active) | 35.5% | 39% | 47.2% |
| COc1ccc(/C=C\c2cc(OC)c(OC)c(OC)c2)cc1NC(=O)/C=C/c1cc(OC)c(OC)c(OC)c1 | 46.5% | 34.2% | 30.6% | 61.8% | 57% | 36% | 1.74% (active) | 31.4% | 46.3% | 44% |
| C/C(CC(C)(C)N1CC1)=N\NC(=O)Nc1cccc2ccccc12 | 60.8% | 38.6% | 58.8% | 63.5% | 57.3% | 64.4% | 72.3% | 68.4% | 46.1% | 102% |
| CC12CCC3C(C=CC4=C(N)C(=O)CCC43C)C1CCC2=O (stereo not given) | 73% | 51.2% | 94.2% | 103% | 54.2% | 46.5% | 69.7% | 81% | 60.6% | 103% |
| CCOC(=O)N1CC1 | 96.3% | 97.5% | 90.8% | 98.4% | 96.3% | 88.1% | 101% | 88.4% | 92.7% | 103% |
| COc1cccc(C=NC(Cc2cnc[nH]2)C(=O)O)c1O (stereo not given) | 108% | 100% | 86.3% | 96.1% | 102% | 51.5% | 94.2% | 95.6% | 100% | 103% |
| C[N+](C)(C)Cc1cc(Cl)ccc1O | 91.8% | 97.5% | 99.3% | 118% | 98.7% | 99.8% | 93.1% | 102% | 99% | 102% |
| CC[C@H](C)[C@H](NC(=O)[C@H]1CCCCN1C)C(=O)N(C)[C@H](CCc1nc(C(=O)N[C@@H](Cc2ccccc2)C[C@H](C)C(=O)OC)cs1)C(C)C | 12.3% | -3.3% (active) | 56.3% | 35.2% | 10.2% | 24.3% | -22.1% (active) | 41.5% | 24% | 65.6% |
| COC(=O)[C@@H](C)C[C@H](Cc1ccccc1)NC(=O)c1nc([C@@H](C[C@H](C(C)C)N(C)C(=O)[C@@H](NC(=O)[C@H]2CC(=O)CCN2C)C(C)C)OC(C)=O)sc1C(C)C | 8.84% (active) | -9.41% (active) | 15.7% | 21.2% | 12.1% | 24.3% | -14.3% (active) | 36.4% | 14.7% | 51.8% |
| CCOC(=O)CCN(C)C1=Nc2ccc(Cl)cc2C(c2ccccc2)=[N+]([O-])C1 | 105% | 82% | 99.5% | 99.3% | 100% | 91% | 100% | 93.4% | 99.8% | 121% |
| Cc1ccc2c(C(C[N+](=O)[O-])c3cccs3)c(-c3ccccc3)[nH]c2c1 (stereo not given) | 20% | 9.87% (active) | -37.2% (active) | 37.8% | 21% | 28% | 36.3% | 38.3% | 31.7% | 49.4% |
| CCOC(=O)[C@@H](C)C[C@H](Cc1ccccc1)NC(=O)c1csc([C@@H](C[C@H](C(C)C)N(C)C(=O)[C@@H](NC(=O)[C@H]2CCCCN2C)C(C)(C)CC)OC(C)=O)n1 | 8.77% (active) | -4.94% (active) | -5.95% (active) | 17.6% | 9.55% (active) | 24.1% | -15.3% (active) | 33.1% | 14.3% | 38.6% |
| COc1cc(C=C2c3ccccc3C(=O)c3ccccc32)ccc1OCCCCOc1cc2c(cc1OC)C(=O)N1CCCC1C=N2 (stereo not given) | -75.6% (active) | -64.6% (active) | -90.9% (active) | -89.2% (active) | -100% (active) | -45.9% (active) | -92.4% (active) | -90.1% (active) | -100% (active) | -82.8% (active) |
| CC1(C)N=C(N)N=C(N)N1c1ccc(CCCCc2ccc(Cl)c(S(=O)(=O)F)c2)c(Cl)c1 | 37.3% | 16.3% | 35.1% | 31.6% | 28.8% | 15.1% | 10.6% | 16.2% | 13.6% | 58.2% |
